# Experimental data taken from PMC11995724, “Antibiotic target discovery by integrated phenotypic and activity-based profiling of electrophilic fragments” (Cell chemical biology, 2025).
# Out of some 3,200 compounds screened, about 110 (3.4%) showed an effect of 50% or more. This excerpt belongs to a sample that is enriched for strong results.
# Test system: T1, V. cholerae SAD30
# T1 construct: SAD30
# Parameters: species or system S. aureus MSSA476 (TSB) or V. cholerae SAD30 (LB); 384-well bacterial growth screen at 25 uM, OD600 relative to DMSO control
# Settings: relative growth, OD600, LB; 25 µM; inhibitor
row,Structure (SMILES),% of control remaining [%]
1,"CSc1cccc(-n2c(C)cc(C(=O)CCl)c2C)c1 [10-J16, 2-chloro-1-{2,5-dimethyl-1-[3-(methylsulfanyl)phenyl]-1H-pyrrol-3-yl}ethan-1-one]",105.825
2,"O=C(CCl)NCc1ccc(OC(F)(F)F)cc1 [6-G08, 2-chloro-N-{[4-(trifluoromethoxy)phenyl]methyl}acetamide]",91.3072
3,"CN(C)S(=O)(=O)c1cccc(NC(=O)CCl)c1 [4-J08, 2-chloro-N-[3-(dimethylsulfamoyl)phenyl]acetamide]",94.3714
4,"CCN(Cc1ccc(Cl)s1)C(=O)CCl [6-M11, 2-chloro-N-[(5-chlorothiophen-2-yl)methyl]-N-ethylacetamide]",83.1169
5,"C=CC(=O)N(Cc1ccc(Cl)cc1Cl)CC1CCC(O)C1 (stereo not drawn) [1-B04, N-[(2,4-dichlorophenyl)methyl]-N-[(3-hydroxycyclopentyl)methyl]prop-2-enamide]",107.949
6,"O=C(CCl)Cc1c(F)cccc1F [10-O15, 1-chloro-3-(2,6-difluorophenyl)propan-2-one]",99.7467
7,"C=CC(=O)N1CCC(C(=O)NCCC2(O)CCCOC2)CC1 (stereo not drawn) [2-B04, N-[2-(3-hydroxyoxan-3-yl)ethyl]-1-(prop-2-enoyl)piperidine-4-carboxamide]",101.004
8,"O=C(CCl)Cc1ccc(F)cc1 [10-G15, 1-chloro-3-(4-fluorophenyl)propan-2-one]",95.6945
9,"CC(Cl)C(=O)Nc1ccc(S(=O)(=O)N2CCCCC2)cc1 (stereo not drawn) [4-A12, 2-chloro-N-[4-(piperidine-1-sulfonyl)phenyl]propanamide]",95.234
10,"CC(C)NC(=O)C(C#N)=Cc1ccc(Cl)cc1 [9-C09, 3-(4-chlorophenyl)-2-cyano-N-(propan-2-yl)prop-2-enamide]",85.3161
11,"CC(Cl)C(=O)N1CCCC(n2ccc(C(F)(F)F)n2)C1 (stereo not drawn) [7-A08, 2-chloro-1-{3-[3-(trifluoromethyl)-1H-pyrazol-1-yl]piperidin-1-yl}propan-1-one]",84.3218
12,"Cn1ccnc1C(=O)CCl [10-C15, 2-chloro-1-(1-methyl-1H-imidazol-2-yl)ethan-1-one]",101.461
13,"CSc1cc(C(=O)CCl)ccc1NC(C)=O [10-H08, N-[4-(2-chloroacetyl)-2-(methylsulfanyl)phenyl]acetamide]",25.2484
14,"COc1ccccc1CN1C(=O)C=CC1=O [10-P21, 1-[(2-methoxyphenyl)methyl]-2,5-dihydro-1H-pyrrole-2,5-dione]",42.8599
15,"O=C(CCl)N(Cc1ccc(Cl)cc1)C12CC3CC(CC(C3)C1)C2 [4-H07, N-(adamantan-1-yl)-2-chloro-N-[(4-chlorophenyl)methyl]acetamide]",55.3806
16,"O=C1C=CC(=O)N1CCc1ccc(F)cc1 [10-C21, 1-[2-(4-fluorophenyl)ethyl]-2,5-dihydro-1H-pyrrole-2,5-dione]",34.7555
17,"O=C(CCl)Nc1nc2c(s1)CCc1ccccc1-2 [6-D03, 2-chloro-N-{4H,5H-naphtho[1,2-d][1,3]thiazol-2-yl}acetamide]",105.868
18,"Cc1cc(=O)[nH]c(-c2cccc(NC(=O)C(C#N)=Cc3ccco3)c2)n1 [8-B10, 2-cyano-3-(furan-2-yl)-N-[3-(4-methyl-6-oxo-1,6-dihydropyrimidin-2-yl)phenyl]prop-2-enamide]",79.4697
19,"c1nc(N2CCSSCC2)c2c3c(sc2n1)CCCC3 [10-M22, 3-(1,2,5-dithiazepan-5-yl)-8-thia-4,6-diazatricyclo[7.4.0.0,2,7]trideca-1(9),2,4,6-tetraene]",79.3298
20,"O=C(CCl)Nc1cccc(S(=O)(=O)N=C2CCCCCN2)c1 [4-D08, N-{3-[(azepan-2-ylidene)sulfamoyl]phenyl}-2-chloroacetamide]",107.656
21,"N#CC(=Cc1cccc(Oc2ccccc2)c1)C(=O)N1CCCC1 [9-F06, 3-(3-phenoxyphenyl)-2-(pyrrolidine-1-carbonyl)prop-2-enenitrile]",85.724
22,"COCc1ncc2c(n1)CC1CCC2N1C(=O)C(C)Cl (stereo not drawn) [7-M20, 2-chloro-1-[5-(methoxymethyl)-4,6,12-triazatricyclo[7.2.1.0,2,7]dodeca-2,4,6-trien-12-yl]propan-1-one]",81.4142
23,"CC(=O)NCCc1ccc(C(=O)CCl)cc1 [10-N03, N-{2-[4-(2-chloroacetyl)phenyl]ethyl}acetamide]",115.8
24,"COc1ccc(C(=O)CCl)cc1Cl [10-D10, 2-chloro-1-(3-chloro-4-methoxyphenyl)ethan-1-one]",0.9351
25,"O=C(CCl)c1ccccn1 [10-J03, 2-chloro-1-(pyridin-2-yl)ethan-1-one]",0
26,"Cc1cc(NC(=O)CCl)n(-c2ccccc2)n1 [4-G05, 2-chloro-N-(3-methyl-1-phenyl-1H-pyrazol-5-yl)acetamide]",102.825

row,Structure (SMILES),% of control remaining [%]
1,"CC(=O)N1c2ccc(C(=O)CCl)cc2CC1C (stereo not drawn) [10-I20, 1-(1-acetyl-2-methyl-2,3-dihydro-1H-indol-5-yl)-2-chloroethan-1-one]",84.473
2,"Cc1nn(CCC(=O)N2CCSSCC2)c(C)c1[N+](=O)[O-] [10-J05, 3-(3,5-dimethyl-4-nitro-1H-pyrazol-1-yl)-1-(1,2,5-dithiazepan-5-yl)propan-1-one]",92.1099
3,"COc1ccc([N+](=O)[O-])cc1N1C(=O)C=CC1=O [10-P13, 1-(2-methoxy-5-nitrophenyl)-2,5-dihydro-1H-pyrrole-2,5-dione]",32.7294
4,"O=C(CCl)NCCS(=O)(=O)N1CCc2ccccc21 [6-H04, 2-chloro-N-[2-(2,3-dihydro-1H-indole-1-sulfonyl)ethyl]acetamide]",103.138
5,"O=C1C=CC(=O)N1c1ccc(OC(F)F)cc1 [10-P11, 1-[4-(difluoromethoxy)phenyl]-2,5-dihydro-1H-pyrrole-2,5-dione]",36.7816
6,"CC(C)c1ccc(CCNC(=O)CCl)cc1 [6-I16, 2-chloro-N-{2-[4-(propan-2-yl)phenyl]ethyl}acetamide]",91.9139
7,"CC(Cl)C(=O)c1ccc(NS(C)(=O)=O)cc1 (stereo not drawn) [10-A08, N-[4-(2-chloropropanoyl)phenyl]methanesulfonamide]",98.4999
8,"O=C(CCl)NCCC1=CCCCC1 [4-H05, 2-chloro-N-[2-(cyclohex-1-en-1-yl)ethyl]acetamide]",111.451
9,"O=C1C=CC(=O)N1c1ccccc1F [10-D17, 1-(2-fluorophenyl)-2,5-dihydro-1H-pyrrole-2,5-dione]",26.1835
10,"O=C(CCl)Cc1ccc(F)cc1Cl [10-E19, 1-chloro-3-(2-chloro-4-fluorophenyl)propan-2-one]",21.0403
11,"CC(Cl)C(=O)Nc1sccc1C(N)=O (stereo not drawn) [5-C21, 2-(2-chloropropanamido)thiophene-3-carboxamide]",107.429
12,"CCc1nocc1CN(C)C(=O)CCl [5-B11, 2-chloro-N-[(3-ethyl-1,2-oxazol-4-yl)methyl]-N-methylacetamide]",90.6168
13,"N#CC(=Cc1cccc2ccccc12)C(=O)NC1CC1 [9-O03, 2-cyano-N-cyclopropyl-3-(naphthalen-1-yl)prop-2-enamide]",97.2808
14,"CC(Cl)C(=O)Nc1ccc(Cc2nnc3ncccn23)cc1 (stereo not drawn) [7-O22, 2-chloro-N-[4-({[1,2,4]triazolo[4,3-a]pyrimidin-3-yl}methyl)phenyl]propanamide]",91.0623
15,"N#CC(=Cc1ccc2ccccc2c1)C(=O)NC(N)=O [9-K10, {2-cyano-2-[(naphthalen-2-yl)methylidene]acetyl}urea]",87.0836
16,"Cn1ncc(C(=O)CCl)n1 [10-J10, 2-chloro-1-(2-methyl-2H-1,2,3-triazol-4-yl)ethan-1-one]",112.838
17,"Cc1cc(F)c(C(=O)CCl)cc1F [10-L19, 2-chloro-1-(2,5-difluoro-4-methylphenyl)ethan-1-one]",32.7294
18,"O=C(CCl)c1ccc2c(c1)CCN(C(=O)C(F)(F)F)C2 [10-E09, 1-[6-(2-chloroacetyl)-1,2,3,4-tetrahydroisoquinolin-2-yl]-2,2,2-trifluoroethan-1-one]",98.6558
19,"O=C(CCl)Cc1c(F)cccc1Cl [10-D20, 1-chloro-3-(2-chloro-6-fluorophenyl)propan-2-one]",36.1582
20,"O=C(CCl)N1CC(S(=O)(=O)Nc2ccccc2)C1 [5-G10, 1-(2-chloroacetyl)-N-phenylazetidine-3-sulfonamide]",71.283
21,"Cc1cc(C(=O)CCl)c(C)n1-c1ccc(Cl)cc1 [10-H18, 2-chloro-1-[1-(4-chlorophenyl)-2,5-dimethyl-1H-pyrrol-3-yl]ethan-1-one]",103.331
22,"NS(=O)(=O)c1cccc(N2C(=O)C=CC2=O)c1 [10-I05, 3-(2,5-dioxo-2,5-dihydro-1H-pyrrol-1-yl)benzene-1-sulfonamide]",102.396
23,"Cc1ccc(C=C(C#N)C(=O)Nc2ccccc2C)cc1 [8-G16, 2-cyano-N-(2-methylphenyl)-3-(4-methylphenyl)prop-2-enamide]",72.8076
24,"Cc1cc(C(=O)CCl)c(C)n1CCc1cccs1 [10-F16, 2-chloro-1-{2,5-dimethyl-1-[2-(thiophen-2-yl)ethyl]-1H-pyrrol-3-yl}ethan-1-one]",110.189
25,"O=C(CCl)NC(c1ccccc1)C1CCCC1 (stereo not drawn) [6-O18, 2-chloro-N-[cyclopentyl(phenyl)methyl]acetamide]",92.0656
